In PubChem BioAssay AID588342 (National Center for Advancing Translational Sciences (NCATS), 2011):
Hit rate of the full screen: of about 360,000 compounds, about 25,000 (6.9%) were called active. Inconclusive results (about 9%) are left out. What follows is part of a selection rich in actives, with near analogues and random picks from the rest. Values without a mark were called inactive. Calls come from the whole dose curve; as a rule, active = well fitted inhibition curve with a large enough effect; inconclusive = small, poorly fitted or top-dose-only effect; inactive = flat fitted curve, though single readings scatter.

Biological target: Luciferin 4-monooxygenase (Photinus pyralis) (UniProt P08659)
Sequence (P08659 whole entry, looked up): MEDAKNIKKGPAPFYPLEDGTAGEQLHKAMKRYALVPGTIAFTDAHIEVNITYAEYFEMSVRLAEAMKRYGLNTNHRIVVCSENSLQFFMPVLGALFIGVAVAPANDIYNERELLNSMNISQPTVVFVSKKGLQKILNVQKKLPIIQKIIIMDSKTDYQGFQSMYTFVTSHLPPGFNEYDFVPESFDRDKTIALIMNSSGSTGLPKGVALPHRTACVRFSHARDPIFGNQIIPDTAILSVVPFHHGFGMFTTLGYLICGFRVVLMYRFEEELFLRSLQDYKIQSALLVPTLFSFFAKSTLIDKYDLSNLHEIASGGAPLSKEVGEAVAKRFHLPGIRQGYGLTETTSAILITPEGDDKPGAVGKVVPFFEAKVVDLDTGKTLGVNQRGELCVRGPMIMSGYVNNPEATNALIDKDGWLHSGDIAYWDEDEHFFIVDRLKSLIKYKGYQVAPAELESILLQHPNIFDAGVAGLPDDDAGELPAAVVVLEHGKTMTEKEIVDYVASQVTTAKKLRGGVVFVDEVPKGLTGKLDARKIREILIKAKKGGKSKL
Test: qHTS profiling assay for firefly luciferase inhibitor/activator using purifed enzyme and Km concentrations of substrates (counterscreen for miR-21 project); note: nearly all actives have a fitted effect of over 55% in size;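 for activity change, negative = inhibition: plate controls were vehicle for no effect and reference inhibitor for full effect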
Settings: purified FLuc, luminescence inhibition; series mostly up to 57.5 µM; activity change, negative = inhibition: at the top concentration
Outline: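 Biochemical qHTS of compounds, final roughly 60 µM downward over six points, against 10 nM purified firefly luciferase using Km concentrations of substrates (10 uM D-luciferin, 10 uM ATP) in Tris acetate pH 7.5 buffer; luminescence output.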
Potency is the fitted concentration of half-maximal effect.

Row | SMILES | activity change, negative = inhibition [%] | Potency
1 | COc1ccccc1-c1nc(C(F)(F)F)c(OC)o1 | 5.71 | 
2 | COc1ccccc1-c1nnc(SCC(N)=O)o1 | -3.36 | 
3 | c1cnc(N2CCN(c3ccc4ccccc4n3)CC2)nc1 |  | 5.36 µM (active)
4 | Cc1cc(C(=O)N/N=C\C(Br)=C\c2ccccc2)c(C)o1 |  | 8.49 µM (active)
5 | O=C(NCCOc1cccnc1)c1ccc(OC2CCN(Cc3ccccn3)CC2)cc1 | -1.59 | 
6 | Cc1nn2c(=O)cc(COC(=O)CNC(=O)c3ccc(F)cc3)nc2s1 | 2.08 | 
7 | S=C(NCc1ccco1)Nc1ccc2c(c1)OCCO2 |  | 15.1 µM (active)
8 | Cc1cccc(C(=O)OCC(=O)Nc2ccc(F)cc2)c1 | -4.32 | 
9 | CCOc1ccccc1CNCc1c(C(=O)O)c(C)n(Cc2ccc(C)cc2)c1C | -2.11 | 
10 | Cc1ccc(CNS(=O)(=O)c2ccc(C(=O)N(C)C)s2)cc1 | -9.37 | 
11 | CN1CCc2c(sc3c2c(NCc2ccco2)nc2nnnn23)C1 | 7.24 | 
12 | O=C(Nc1ccccc1N1CCCC1)c1ccc2ccccc2c1 |  | 15.1 µM (active)
13 | Cc1ccc(C)c(Cn2c(C)c(CNCc3ccc(F)cc3)c(C(=O)O)c2C)c1 | -10.6 | 
14 | Cc1ccc2oc(=O)c3cnn(CC(=O)NCc4ccccc4Cl)c3c2c1 | 0.217 | 
15 | COc1ccccc1OCCCn1c(-c2ccc(Cl)cc2)nc2ccccc2c1=O | 1.48 | 
16 | Cc1nc2nc(SCC(=O)N(Cc3ccccc3)C(C)C)nn2c(C)c1Cc1ccccc1Cl | 1.64 | 
17 | NC1=NC(=O)S/C1=C\c1ccc(O)cc1 | -7.93 | 
18 | Cc1c(Cl)cccc1NC(=O)C(=O)NCCc1csc2nc(-c3ccccc3F)nn12 | -6.1 | 
19 | C=CCNC(=S)N1CCN(CCN=Cc2c(C)[nH]n(-c3ccc([N+](=O)[O-])cc3)c2=O)CC1 | -6.74 | 
20 | CCOc1ccc(OCC(=O)OC(C)C(=O)NC2CCCCC2C)cc1 (stereo not given) | -0.597 | 
21 | O=C1c2cccc3c([N+](=O)[O-])ccc(c23)C(=O)N1CC1CCCO1 (stereo not given) | 3.12 | 
22 | CCN1C(=O)c2ccccc2S(=O)c2ccc(C(=O)NCc3ccc(F)cc3)cc21 (stereo not given) | 1.08 | 
23 | Cc1nn(C)c2c1c(C(F)(F)F)cc(=O)n2C(C)C(=O)NCc1ccc(Cl)cc1 (stereo not given) | -6.42 | 
24 | CC[n+]1c(C)n(-c2ccccc2)c2ccc(NC(C)=O)cc21 | 5.93 | 
25 | O=C(Nc1ccc(C(=O)O)c(O)c1)c1ccccc1 |  | 15.1 µM (active)

Row | SMILES | activity change, negative = inhibition [%] | Potency
26 | CC(C)(C)c1cc(=O)n2c(nc3ccccc32)[nH]1 |  | 21.3 µM (active)
27 | CCOc1cc(C(=O)O)ccc1OCCOc1ccccc1 | -1.63 | 
28 | CCC(=O)N1CCc2cc(CNC(=O)Nc3ccccc3Cl)ccc21 | -15.3 | 
29 | O=C(Nc1ccc(Br)cc1)c1cc2nc(-c3ccccc3)cc(-c3ccccc3)n2n1 | 4.76 | 
30 | O=C1C2C3C=CC(C4CC34)C2C(=O)N1/N=C/c1ccc(-c2ccccc2[N+](=O)[O-])o1 (stereo not given) |  | 10.7 µM (active)
31 | CC(=O)NC(CC(=O)Nc1cccc(S(=O)(=O)N2CCCC2)c1)c1ccccc1 (stereo not given) | -3.53 | 
32 | CCN1CCN(c2nc(Nc3cccc(F)c3)nc(N)c2[N+](=O)[O-])CC1 | -1.68 | 
33 | CCOC(=O)c1cccc(NC(=O)CCOc2ccccc2)c1 | -10.1 | 
34 | Cc1ccc(-n2nc(C)c3c(C)cc(=O)n(CC(=O)Nc4ccc(C(C)C)cc4)c32)cc1 | -0.504 | 
35 | O=C(CN1CCOCC1)Nc1c(Cl)cc(Cl)cc1Cl | -0.972 | 
36 | O=C(c1ccc(F)cc1)n1c(=S)nc2ccccn21 |  | 0.269 µM (active)
37 | C/C(=N/NC(=O)C1COc2ccccc2O1)c1ccco1 (stereo not given) | 2.51 | 
38 | COc1ccccc1N(CC(=O)N/N=C(\C)c1ccccc1O)S(=O)(=O)c1ccc(C)cc1 | 3.81 | 
39 | Cc1cccc2c(=O)n3c(nc12)CCCCC3 | -10.5 | 
40 | CCc1nn(CC(=O)N2CCN(c3cccc(C(F)(F)F)c3)CC2)c(=O)c2cc3occc3n12 | -1.64 | 
41 | CC1CCCCN1Cc1c(O)ccc2c(=O)c(-c3cccc(Cl)c3)c(C(F)(F)F)oc12 (stereo not given) | -3.84 | 
42 | CCOC(=O)c1nnn(CC(=O)NC(=O)Nc2ccccc2F)c1C(=O)OCC | -6.37 | 
43 | CSc1ncc(C(=O)NCCCc2ccccc2)c(C)n1 | -4.77 | 
44 | O=C(N/N=C/c1ccc2c(c1)OCO2)C(=O)N1CCCC1 |  | 15.1 µM (active)
45 | CCc1ccccc1N(C)C(=O)C1CCCN(c2ncnc3onc(-c4ccc(F)cc4)c23)C1 (stereo not given) | 4.45 | 
46 | O=C(Nc1cccc(O)c1)c1ccc(C(=O)c2ccccc2)o1 |  | 6.75 µM (active)
47 | O=S(=O)(NCc1ccccc1Br)c1ccccc1Br | -13.2 | 
48 | COc1ccc(-c2nc(CN3CCC(C(=O)NCCN(CC(C)C)CC(C)C)CC3)c(C)o2)cc1OC | -5.23 | 
49 | CCCc1nnc(NC(=O)CCC(=O)NC2CC2)s1 | 0.134 | 
50 | Cc1cc(O)c(C(c2ccccc2)N2CCN(c3ccccc3F)CC2)c(=O)n1Cc1ccco1 (stereo not given) | -13.9 | 

Row | SMILES | activity change, negative = inhibition [%] | Potency
51 | COc1ccccc1CC(=O)Nc1ccc(F)cc1F | -3.36 | 
52 | O=C(Nc1nsc(-c2ccccc2)n1)c1ccncc1 |  | 19 µM (active)
53 | CCCOc1ccc(C(=O)NCCc2ccccc2)cc1 |  | 1.07 µM (active)
54 | O=C(/C=C/c1ccc(F)cc1)NCCNC(=O)/C=C/c1ccc(F)cc1 | 0.42 | 
55 | Cc1cc(-c2ccccc2)n2nc(-c3ccccc3)cc2n1 | -16.5 | 
56 | COc1cccc(CNCCSc2nnnn2C)c1OCc1ccccc1Cl | 2.21 | 
57 | Cc1cccc(COc2ccccc2/C=N/Nc2ccc([N+](=O)[O-])cc2)c1 | -1.93 | 
58 | COc1ccc(-c2nn(-c3ccccc3)cc2/C=C2/SC(=S)N(CCCC(=O)O)C2=O)c(C)c1 | -4.65 | 
59 | CN(Cc1ccccc1)C(=O)c1ccc(COc2ccccc2)cc1 | -11.3 | 
60 | Cc1ccc(/C=N/NC(=O)CN2CCN(Cc3ccccc3)CC2)s1 | -3.1 | 
61 | O=C(C1CCC1)N1CCN(S(=O)(=O)c2ccc([N+](=O)[O-])cc2)CC1 | 3.04 | 
62 | COc1ccc(S(=O)(=O)NCC(c2ccc(N(C)C)cc2)N2CCCC2)cc1 (stereo not given) | -3.23 | 
63 | CO/N=C/CC(=O)c1ccc(OC)cc1 | -0.488 | 
64 | COc1ccc(-c2c(-c3cc(OC)cc(OC)c3)n(C)c3ccc(-c4ccn[nH]4)cc23)cc1 | -0.353 | 
65 | Cc1c(C(=O)NCCCc2ccccc2)cccc1[N+](=O)[O-] | 3.72 | 
66 | O=C(Nn1c(SCc2ccc([N+](=O)[O-])cc2)nc2ccccc2c1=O)c1ccc(F)cc1 |  | 16.9 µM (active)
67 | CC(C)(C)NS(=O)(=O)c1ccc(NC(=O)C2CCCO2)cc1 (stereo not given) | -1.57 | 
68 | O=c1n(Cc2cccc(C(F)(F)F)c2)c2ccccc2c2nc(-c3ccccc3)nn12 | 4.37 | 
69 | O=C(c1cc(-c2ccc(O)cc2)on1)N1CCOCC1 |  | 9.53 µM (active)
70 | COCc1c(N)c(C)nc(Cl)c1C#N |  | 10.7 µM (active)
71 | Cc1nnc(N2CCCC(C(=O)NCCN(C)C)C2)c2nn(-c3ccccc3)c(C)c12 (stereo not given) | -2.09 | 
72 | CC(=O)Nc1ccc(S(=O)(=O)NC2(C(F)(F)F)C(=O)NC(C)=C2C#N)cc1 (stereo not given) | -3.82 | 
73 | Nc1ccc(-c2sc(N)nc2-c2ccccc2)cc1 | -1.44 | 
74 | O=C(CSc1nc2ccccc2c(=O)n1-c1ccc(F)cc1)NC1CC1 | 0.482 | 
75 | CN(CC(=O)Nc1cccc(F)c1)CC(=O)Nc1cccc([N+](=O)[O-])c1 | 6.15 | 

Row | SMILES | activity change, negative = inhibition [%] | Potency
76 | O=C(CN1C(=O)COc2ccc(Cl)cc21)Nc1ccc(N2CCOCC2)cc1 | -0.823 | 
77 | COc1ccc(-c2c(C#Cc3ccccc3)c3ccccc3n2C)cc1 |  | 12 µM (active)
78 | CCC(=O)Nc1c(C)n[nH]c1C | -4.16 | 
79 | COc1cc(NC(=O)c2cc(C3CC3)nc3c2c(C)nn3-c2ccccc2)cc(OC)c1 | -10.6 | 
80 | CC1(C)CC(=O)C=C(c2cccc3c2Oc2ccccc2S3)C1 | -3.41 | 
81 | Cc1csc(SCC(=O)N(c2ccccc2)C(C)C)n1 | 0.743 | 
82 | Cc1ccc(-n2nc3c(c2NC(=O)c2ccc4c(c2)OCO4)CSC3)c(C)c1 | 0.872 | 
83 | COC(=O)c1ccc(NC(=O)c2ccco2)cc1 |  | 15.1 µM (active)
84 | COc1cc(Cl)ccc1OCc1cc(C(=O)N2CC[C@@H]3CCCC[C@H]3C2)no1 |  | 23.9 µM (active)
85 | O=C(NC1CC(=O)N(c2ccc(F)cc2)C1)c1ccc(S(=O)(=O)N2CCCC2)cc1 (stereo not given) | -0.932 | 
86 | COc1cccc(C(=O)Nc2nc3ccc(S(C)(=O)=O)cc3s2)c1 |  | 6.01 µM (active)
87 | CCCn1c2ccccc2c2cnn(CC(=O)N3CCCC(C(=O)OCC)C3)c(=O)c21 (stereo not given) | -3.29 | 
88 | CC(C)CN(C(=O)c1ccc2c(c1)OCO2)C1CCS(=O)(=O)C1 (stereo not given) | 0.66 | 
89 | Cc1c(C(=O)OCC(=O)N2CCCC2=O)oc2ccccc12 |  | 16.9 µM (active)
90 | CCCCCn1c(=O)[nH]c2cc(C(=O)NCCN(C)CCCC)ccc2c1=O | 0.508 | 
91 | N=c1oc2ccccc2cc1C(=O)N/N=C/c1ccccc1 |  | 1.35 µM (active)
92 | COc1ccc(-n2c(C)cc(C(=O)COC(=O)c3cc(OC)c(OC)cc3NC(=O)c3cccs3)c2C)cc1 | -2.76 | 
93 | COc1ccc(N2CCN(c3cc(C)nc4nncn34)CC2)cc1 | -7.53 | 
94 | Cc1ccc(NC(=O)C(C)Sc2nnc(C3CC3)n2C2CC2)cc1S(=O)(=O)N1CCOCC1 (stereo not given) | 12.6 | 
95 | COc1ccc(-c2onc(C)c2C)cc1S(=O)(=O)NCC1CCN(Cc2cccc(F)c2)CC1 | 3.47 | 
96 | COC(=O)c1ccc(C)c(NC(=O)C2CC(=O)N(C3CCCC(C)C3C)C2)c1 (stereo not given) | 2.82 | 
97 | CCCN1CCN(CCCNC(=O)Cn2nc(CC)n3c(cc4occc43)c2=O)CC1 | -5.38 | 
98 | CCOc1ccccc1NC(=O)Cc1cccs1 | -0.362 | 
99 | COc1ccc(C(=O)NCC2CCCCC2)cc1S(=O)(=O)N1CCCC1 | -4.76 | 
100 | COC(=O)c1ccc(-c2nc3cc(NC(C)=O)ccc3o2)cc1 | -6.59 | 
